Measured values as given in PMC4336329 (PLoS ONE, 2015).
In all, about 310,000 compounds went through this assay and about 14,000 (4.5%) showed an effect of 50% or more. Effects have a minus sign here. The sample holds strong results, similar compounds and a random draw of the others, so the mix is not that of the screen.

target: human ether-à-go-go-related gene (hERG) potassium channel (human, UniProt Q12809); assay: primary screen, population patch clamp on CHO cells stably expressing hERG; higher = less effect of the substance
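Further: peak tail current of the secondary pulse compared with the same well before compound.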

Chain of human ether-à-go-go-related gene (hERG) potassium channel (Q12809 whole entry, looked up): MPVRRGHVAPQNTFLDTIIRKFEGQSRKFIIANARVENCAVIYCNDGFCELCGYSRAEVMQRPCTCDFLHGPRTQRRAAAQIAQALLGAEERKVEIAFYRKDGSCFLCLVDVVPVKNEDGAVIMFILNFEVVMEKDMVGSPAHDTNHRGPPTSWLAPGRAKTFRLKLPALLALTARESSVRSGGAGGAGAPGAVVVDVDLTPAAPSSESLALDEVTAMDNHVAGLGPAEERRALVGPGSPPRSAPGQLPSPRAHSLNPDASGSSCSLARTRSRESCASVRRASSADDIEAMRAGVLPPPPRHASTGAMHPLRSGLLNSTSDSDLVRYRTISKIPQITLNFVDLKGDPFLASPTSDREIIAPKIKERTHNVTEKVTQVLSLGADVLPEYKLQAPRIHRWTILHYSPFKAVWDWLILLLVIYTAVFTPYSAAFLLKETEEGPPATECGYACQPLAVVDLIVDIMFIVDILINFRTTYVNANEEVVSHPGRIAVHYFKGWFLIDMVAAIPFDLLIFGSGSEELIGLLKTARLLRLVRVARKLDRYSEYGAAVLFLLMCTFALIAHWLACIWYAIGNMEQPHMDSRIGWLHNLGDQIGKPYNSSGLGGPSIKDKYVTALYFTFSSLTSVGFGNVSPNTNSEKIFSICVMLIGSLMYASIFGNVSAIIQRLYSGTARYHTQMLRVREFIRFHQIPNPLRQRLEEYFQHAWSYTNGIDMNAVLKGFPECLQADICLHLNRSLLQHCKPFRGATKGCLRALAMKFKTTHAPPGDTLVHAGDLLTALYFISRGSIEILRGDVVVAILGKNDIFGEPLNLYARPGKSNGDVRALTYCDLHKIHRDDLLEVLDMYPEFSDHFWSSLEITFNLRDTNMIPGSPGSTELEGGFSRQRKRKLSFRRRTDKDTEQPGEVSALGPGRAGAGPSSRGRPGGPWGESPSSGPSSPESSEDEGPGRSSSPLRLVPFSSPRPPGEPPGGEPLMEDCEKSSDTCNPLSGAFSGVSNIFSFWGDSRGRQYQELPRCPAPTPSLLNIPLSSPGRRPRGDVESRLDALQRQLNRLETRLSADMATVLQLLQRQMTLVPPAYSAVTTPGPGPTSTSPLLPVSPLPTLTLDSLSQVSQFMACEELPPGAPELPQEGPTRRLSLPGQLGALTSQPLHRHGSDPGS

Compound	hERG current change (%, negative = inhibition) at 10uM [%]
C=CCn1cc(C(=O)NCC2CCCO2)c(=O)c2cc(S(=O)(=O)N3CCCCCC3)ccc21 (stereo not drawn)	-48.1
Clc1ccc(CN2CCCCCCC2)cc1Cl	3.83
O=C(Nc1cccc(F)c1)N1C2CCC1CC(O)(c1cccnc1)C2 (stereo not drawn)	24.1
O=C(NCCc1ccc(Cl)cc1)c1cccs1	-3.58
O=C(CN1CCN(S(=O)(=O)c2ccc(F)cc2)CC1)Nc1cc(C(F)(F)F)ccc1Cl	-4.15
CCN1CCN(CCCNC(=O)C2CCN(c3nnc(-n4cccc4)s3)CC2)CC1	-3.56
CCn1nc(NS(=O)(=O)c2ccccc2)c2cc3cccc(C)c3nc21	6.7
CC(C)N(CCn1c(SCC(=O)N2CC(=O)Nc3ccccc32)nc2ccccc2c1=O)C(C)C	-76.6
O=C(NCc1ccccc1CN1CCCC1)c1cc2ccccc2o1	-69.4
c1ccc(-n2cc(CN3CCCC3)c(-c3ccc4c(c3)OCO4)n2)cc1	-73
COc1ccccc1C(=O)OCC(=O)Nc1ccc(Cl)cn1	10.1
CCn1cc(/C=C/C(=O)Nc2ccn(Cc3c(F)c(F)cc(F)c3F)n2)cn1	-14.9
CCC1(CC)NC(=O)N(CC(=O)OC(C)C(=O)Nc2ccccc2OC)C1=O (stereo not drawn)	32.3
O=C1C=C(O)c2cccc3cccc1c23	28.3
CCOCCOc1nc(C)cc(C)c1S(=O)(=O)c1ccccc1C	-4.15
Cc1cccc(-c2ocnc2C(=O)Nc2ccccc2C(=O)N2CCCC2)c1	-37
Nc1nonc1-n1nnc(C(=O)N/N=C/c2cccc(Cl)c2)c1CN1CCCCCC1	18.4
Cc1nn2c(NCCCN(C)C)c3c(nc2c1-c1ccccc1)CCC3	-59.4
COc1ccc(-c2nc3oc4cc(OC)ccc4c(=O)c3c(=O)n2Cc2ccco2)cc1	-27.5
Cc1cccc(C(=O)N2CCN=C2SCc2ccc([N+](=O)[O-])cc2)c1	-51.9
O=C1N(Cc2cccc(Cl)c2)C[C@@H]2C[C@@H](c3cccn3-c3ccccn3)N3CCC[C@@]123	-73.5

Compound	hERG current change (%, negative = inhibition) at 10uM [%]
C/C=C/c1ccc(OCCCCN2CCN(CC)CC2)c(OC)c1.O=C(O)C(=O)O	-29.5
O=C(Nc1ccccc1C(=O)Nc1ccccn1)c1ccc([N+](=O)[O-])cc1	-18
Cc1nc2c(c(C)nn2-c2ccccc2)c(C)c1CCC(=O)NCCCOC(C)C	-34.7
Cc1cc(C)n(C(C)CC(=O)Nc2ccc3c(c2)OCO3)n1 (stereo not drawn)	10.2
Cn1c(SCC(=O)NCc2ccco2)nnc1-c1cccs1	3.45
COc1ccc(C(=O)Nc2cccc(NC(=O)c3cccs3)c2)cc1OC	8.5
N#CCc1ccc(NC(=O)CSc2nnc(C3CC3)n2C2CC2)cc1	9.18
CCOC(=O)c1cc(NC(=O)N(CC)CC)c(C)nc1C	5.59
c1ccc(Cn2cc(CN3CCCCO3)c(-c3ccc4c(c3)OCO4)n2)cc1	-1.3
COc1ccc(S(=O)(=O)N(CC(=O)NCc2cccnc2)c2ccc(C)cc2)cc1OC	-10
CCCOc1ccc(C(C)=O)cc1CN1CCOCC1.Cl	2.99
Cc1ccc(CN2CCc3c(OCC(=O)Nc4cc(C)ccc4C)cccc3C2=O)cc1	4.23
CCOC(=O)C1CCCN(C/C=C/c2ccccc2[N+](=O)[O-])C1 (stereo not drawn)	-68.2
Cc1cc(C)c2c(SC(C)C)nc(N)nc2n1	-4.12
CCOC(=O)C1=C(C)N=c2s/c(=C/c3cccc([N+](=O)[O-])c3O)c(=O)n2C1c1ccccc1 (stereo not drawn)	-20.4
CCc1ccc(NC(=O)CN(c2ccc(OC)cc2)S(=O)(=O)c2c(C)nn(C)c2C)cc1	-4.36
COCc1ccc(C(=O)N(C)CC2CCCN(CCc3ccccc3F)C2)o1 (stereo not drawn)	-41
O=C(c1ccco1)N1N=C(c2cccs2)CC1c1cc([N+](=O)[O-])ccc1O (stereo not drawn)	7.51
CCN(CC)CC(O)c1ccc(C2CCCC2)cc1.Cl (stereo not drawn)	-63
O=C(N[C@@H]1CCC(=O)N(CC[C@H](Sc2ccc(Br)cc2)c2ccccc2)CC1)OCc1ccccc1	0.417
COC(=O)N/N=C/c1cn(CCCOc2ccccc2)c2ccccc12	-4.14
